Screens (PubChem)
Sm TGR inh = blocks Schistosoma mansoni thioredoxin glutathione reductase; Potency, µM (doses to about 114 µM), inactives show at the highest dose activity change, negative = inhibition, hits mostly inhibitors; actives 3% (n = 360,000); purified TGR, DTNB reduction, TNB absorbance 405 nm; further: nearly all actives have a fitted effect of over 60% in size
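First, TGR (20 nM dispensed) and NADPH were mixed with compound. Second, a 15 min room-temperature incubation followed. Third, further NADPH and then DTNB were added to start the reaction. Finally, TNB absorbance was monitored kinetically.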
AmpC no deterg = inhibitors of E. coli AmpC beta-lactamase without detergent; P00811; AmpC nitrocefin hydrolysis, absorbance 480 nm, 0.0001% Triton; Potency, µM (titrated, usually from 57.1 µM), without a hit: at the top dose activity change, negative = inhibition, usual class: inhibitors; actives 0.52% (n = 330,000); AID 485341;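 further: plate controls were no compound for no effect and no enzyme for full effect; nearly all actives have a fitted effect of over 20% in size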
Target sequence (P00811 whole entry, looked up): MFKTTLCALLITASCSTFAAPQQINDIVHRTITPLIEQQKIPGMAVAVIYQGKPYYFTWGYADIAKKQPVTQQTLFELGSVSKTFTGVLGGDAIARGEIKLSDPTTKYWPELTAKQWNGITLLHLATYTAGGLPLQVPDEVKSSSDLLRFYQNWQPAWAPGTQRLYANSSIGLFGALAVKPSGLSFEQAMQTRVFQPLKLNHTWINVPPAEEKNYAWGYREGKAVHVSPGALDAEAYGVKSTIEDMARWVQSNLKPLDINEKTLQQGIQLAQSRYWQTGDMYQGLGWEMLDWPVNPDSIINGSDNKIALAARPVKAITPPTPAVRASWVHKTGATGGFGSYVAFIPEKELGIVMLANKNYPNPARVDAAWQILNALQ
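20 mM phosphate pH 7.0 + 0.01% (detergent screen) or 0.0001% Triton X-100; 5.3 nM AmpC reagent; cpd preinc 15 min RT; nitrocefin (800 uM stock) to start; A480 q20 s × 4 min; Activity was normalised to no-enzyme and no-compound control wells.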
AmpC detergent = inhibitors of E. coli AmpC beta-lactamase with detergent. P00811. Potency, µM (series often up to 114 µM), without a hit: at the highest dose activity change, negative = inhibition, usual class: inhibitors. AmpC hydrolysis of nitrocefin, absorbance 480 nm, 0.01% Triton. actives 0.041% (n = 370,000);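 further: 0% = no-compound wells and -100% = no-enzyme wells; nearly all actives have a fitted effect of over 25% in size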
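AmpC (5.3 nM in the dispensed reagent) in 20 mM phosphate pH 7.0 with 0.01% (detergent screen) or 0.0001% Triton X-100 was preincubated with compounds for 15 min at room temperature. Nitrocefin was then added from an 800 uM solution, and hydrolysis was followed at 480 nm.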
* hit, by the source's call; ? = inconclusive; nt = no result given; [ ] = remark or other dose. Sampled rows, rich in hits. Any-hit rate of the full collection: about 3.3%. The call rests on the fitted dose curve; in most records, active means well fitted curve in the direction sought with a large enough effect; inconclusive means small, poorly fitted or top-dose-only effect, or another doubt; inactive means no such curve, though single readings can be large; an effect the other way counts as inactive or inconclusive. Unless noted, on the % scale 0 is the no-effect control and ±100 the full control effect; potency means the concentration at half of the fitted maximal effect.

SMILES	Sm TGR inh	AmpC no deterg	AmpC detergent
CCC(=O)Nc1ccc(Cl)c(NC(=O)c2cccnc2)c1	9.4%	-17.0%	-13.6%
CC(C)c1ccc(N2CCN(C(=O)c3ccccc3NC(=O)/C=C\C(=O)O)CC2)cc1	39.8µM*	5.6%	-2.8%
COc1ccccc1N1CCN(C(=O)c2cc3c(=O)n(Cc4ccco4)ccc3nc2C)CC1	14.1µM*	nt	15.1%
Cc1ccc(NC(=O)COc2ncnc3c(Cl)cc(Cl)cc23)cc1[N+](=O)[O-]	4.47µM*	-8.6%	-3.5%
Nc1nc(-c2ccco2)c(-c2ccco2)s1	20µM*	-43.5%	-18.7%
Cc1ccc(CNC(=O)c2ccc(Cl)c(S(N)(=O)=O)c2)n1C	?	9.7%	-2.1%
CN(C(=O)c1cccc(S(=O)(=O)NCc2ccccc2)c1)C1CCCCC1	nt	-6.0%	nt
O=c1c2ccccc2cnn1Cc1n[nH]c(=S)n1-c1ccccc1Cl	-5.7%	-15.2%	-11.9%
COc1ccc(C(=O)/C=C/Nc2cc(C)on2)c(OC)c1	-13.2%	-2.8%	-7.9%
CCOC(=O)c1c(/N=C/c2c(O)n(-c3ccccc3F)c(=S)[nH]c2=O)sc2c1CCCC2	11.2µM*	-42.9%	?
CN1CCN(c2cc(=O)n(Cc3ccc(F)cc3)c(=O)[nH]2)CC1	?	0.562µM*	2.1%
Cn1c(SCC(=O)OCc2ccccc2)nnc1-c1ccco1	?	-5.9%	-8.3%
N#CC1=C(N)OC2=C(CCc3ccccc32)C1c1ccccc1Cl (configuration not stated)	-15.9%	3.55µM*	-6.3%
CCCOc1ccc(-c2c(C(=O)N/N=C(\C)c3cccs3)nnn2-c2nonc2N)cc1	8.7%	-3.7%	-6.1%
O=C(CSc1nnc(SCc2ccccc2)s1)N/N=C/C=C/c1ccccc1[N+](=O)[O-]	6.2%	-27.2%	-1.9%
C=CCOC(=O)C1=C(C)NC(C)=C(C(=O)OCC=C)C1c1ccc(O)cc1	3.4%	-1.0%	-13.4%
CC(C)C1Oc2ccccc2N(CC(=O)N(Cc2ccccn2)CC2CCCO2)C1=O (configuration not stated)	0.0%	90.7%	?
COc1ccc(/C=C(/NC(=O)c2ccco2)C(=O)N2CCCC2=O)cc1	-5.2%	-16.9%	-4.7%
COc1ccc(C)cc1S(=O)(=O)NCC(c1cccs1)S(=O)(=O)c1ccc(C)cc1 (configuration not stated)	?	nt	4.0%
Cc1cc2n(n1)SC(Nc1cccc3ccccc13)N2 (configuration not stated)	?	-33.3%	1.7%
CC(=O)Nc1ccc(N(C(=O)c2cnccn2)C(C(=O)NC2CCCCC2)c2ccc(O)cc2)cc1 (configuration not stated)	15.8µM*	-26.0%	6.6%
N#C/C(=C(/O)c1ccc(Cl)c([N+](=O)[O-])c1)c1nc2ccccc2[nH]1	-9.2%	-34.8%	-8.5%
C/C(=C\C(=O)c1c(O)cc(C)oc1=O)N(C)C	-13.6%	-14.4%	-4.5%
COc1ccc(F)cc1S(=O)(=O)NCC1CCCO1 (configuration not stated)	5.2%	-10.7%	-14.2%
Cc1cc(C)c(S(=O)(=O)NCCn2ccc3ccccc32)c(C)c1	12.3%	39.8µM*	?
SMILES	Sm TGR inh	AmpC no deterg	AmpC detergent
Cc1cc(C)c(C)c(S(=O)(=O)N2CCN(C(=O)CCC(=O)N3CCOCC3)CC2)c1C	9.4%	149.2%	1.8%
O=C(O)c1ccccc1Nc1ccc([N+](=O)[O-])c2nonc12	35.5µM*	-3.4%	-12.0%
CCn1c2ccccc2c(=O)c2ccccc21	4.7%	43.0%	0.8%
COc1cccc(C(=O)NC(=S)Nc2ccc3oc(=O)ccc3c2)c1	-29.7%	0.3%	6.1%
CCN(CC)c1ccc2c(O)cc(=O)oc2c1	2.7%	25.1µM*	?
Cc1ccc2c(c1)=C/C(=C\c1c(O)[nH]c(=S)[nH]c1=O)C(=O)N=2	12.6µM*	-45.4%	-3.2%
COc1ccc(NC(=O)c2ccc(-c3ccccc3Cl)o2)cc1	-13.0%	-8.3%	-14.7%
C=C(NS(=O)(=O)c1ccc(C)cc1)C(=O)OC	nt	-4.3%	nt
COC1CCN(C(=O)C2CCC(=O)N(CCc3cccc(F)c3)C2)CC1 (configuration not stated)	-6.1%	0.6%	-0.7%
CS(=O)(=O)c1ccc(Sc2nc3ccccc3[nH]2)c([N+](=O)[O-])c1	-15.5%	-6.7%	1.8%
O=S(=O)(c1ccccc1)c1nc(-c2ccccc2)oc1N1CCCC1	-22.6%	-17.6%[2.29 µM]	8.1%
O=[N+]([O-])c1c(Nc2ccccc2O)cc(N2CCOCC2)c2nonc12	4.4%	-12.8%	?
COc1ccc(-c2nc(SC)n(C)c(=O)c2C#N)cc1OC	6.8%	-17.6%	-3.5%
COCCN(CC(=O)NC1CCCCC1)C(=O)/C=C/C(=O)c1ccc(OC)cc1O	-13.6%	49.9%	-3.4%
CCC1CCCCN1C(=O)CSc1nnc(-c2cccc(Cl)c2)o1 (configuration not stated)	-0.2%	5.01µM*	?
Cc1cc(C(=O)N2CC(C)CC(C)C2)n(-c2ccccc2)n1 (configuration not stated)	-5.0%	8.91µM*	?
CCOC(=O)c1cccc(NC(=O)CC2C(=O)N(c3ccc(F)cc3)C(=O)N2Cc2cccc(OC)c2)c1 (configuration not stated)	17.2%	nt	13.9%
Cc1ccc(NC(=O)CCS(=O)(=O)c2ccc3c(c2)oc(=O)n3C)c(Br)c1	31.6µM*	nt	-0.4%
Cc1ccccc1N=Cc1cccc(O)c1O	5.01µM*	-47.8%	?
CCOC(=O)C1=C(C)N=c2s/c(=C3\C(=O)Nc4ccccc43)c(=O)n2C1c1ccc2c(c1)OCO2 (configuration not stated)	3.98µM*	-22.3%	3.2%
CC(C)(C)c1ccc(C(=O)COC(=O)CN2C(=O)NC3(CCCC3)C2=O)cc1	-1.8%	62.4%	2.2%
Cc1ccc2[nH]c3c(c2c1)CN(C(=O)CN1CCCCC1)CC3	-9.7%	4.8%	-9.1%
CC1CCCN(S(=O)(=O)c2ccc(C(=O)NC(C)c3ccccc3)cc2)C1 (configuration not stated)	-1.0%	-15.3%	-5.3%
Cc1ccc(C2CC(c3cccc(C)c3)n3ncnc3N2)cc1 (configuration not stated)	4.0%	19.3%	-9.4%
COC(=O)c1ccc(CN(c2ccccn2)S(=O)(=O)c2ccccc2)cc1	2.0%	4.3%	-6.9%
SMILES	Sm TGR inh	AmpC no deterg	AmpC detergent
Cc1cc(Br)c(NC(=O)CCNC(=O)OCc2ccccc2)cc1C	12.3%	1.5%	3.0%
Cc1cc(C)nc(CCNC(=O)C2CCC(=O)N(Cc3ccccc3F)C2)n1 (configuration not stated)	0.5%	-2.6%	1.5%
Cc1cccc(NC(=O)Cn2c(=O)n(CCCS(=O)(=O)C3CCCCC3)c(=O)c3ccccc32)c1	-3.8%	nt	-6.4%
CCOC(=O)c1cccc(NC(=S)NC(=O)c2cccnc2)c1	22.4µM*	38.7%	4.2%
O=C(O)Cc1sc(Nc2cccc3ccccc23)nc1-c1ccccc1	?	-38.9%	-0.9%
Cc1cc(C)n2nc(N)c(N=Nc3ccc(Cl)cc3)c2n1	-0.1%	-9.2%	?
CCN1CCN(c2ccc([N+](=O)[O-])cc2C=C2C(=O)NC(=O)NC2=O)CC1	12.6µM*	-21.1%	?
